Screening data (PubChem BioAssay)
This is a sample that favours compounds with a hit; in the whole collection about 3% have one here.
Wnt bcat act: Wnt/beta-catenin pathway activators, primary screen, cell-based, plate reader, single point | Wnt/beta-catenin reporter cell assay, activator | activation, % at 9.35 µM | hit rate 1.2% among 300,000 | AID 743398, 2014; in the data active = activation above about 30%, passing the limit was not always enough; inconclusive = no clear call, values can overlap the other calls
Vif imaging: HIV Vif self-association inhibitors, primary screen, imaging, HEK293T, single point | inhibition, % at 7.49 µM | HEK293T cells, Vif self-association by quenched fluorescence, 24 h | hit rate 0.35% among 340,000 | AID 602346, 2012; in the data active = inhibition above about 50%, passing the limit was not always enough; inconclusive = no clear call, values can overlap the other calls; inactive = below about 31%
esBAF inh: Bmi1 luciferase reporter increase in mESCs, primary screen, esBAF inhibitor project, mouse ES cells, Bmi1 luciferase knock-in, single point; reporter increase, % at 12.5 µM; 24 h; 100% = twice the neutral-well signal; hit rate 2% among 350,000; in the data active = activation above about 40%; inconclusive = no clear call, values can overlap the other calls;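 also: a rise in the Bmi1 reporter signal indicates esBAF inhibition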
Glyco luc inh: increase of ERlucT glycosylation luciferase signal, primary screen, N-linked glycosylation inhibitor project, D54 ERlucT cells, luminescence, set 2. D54 ERlucT glycosylation luciferase reporter, 24 h; percent of 100 nM tunicamycin response. reporter increase, % at 12.5 µM. hit rate 0.23% among 360,000;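 active = mean luciferase reporter signal, scaled so untreated is 0 and the glycosylation-blocking control 100, at or above a set limit in every replicate; inconclusive = mean reaches the limit but not every replicate does; inactive = mean below the limit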;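 also: luciferase carries N-glycosylation sites so blocking glycosylation raises the light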
MITF act: activators of MITF-driven TRPM1 promoter reporter, primary screen, cell-based, SK-MEL-5, luciferase, single point. SK-MEL-5 TRPM1-promoter luciferase, 24 h; % of positive control, neutral wells = 0. AID 588334, 2011. hit rate 0.75% among 300,000. activation, % at 12.5 µM;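 active = mean activation of at least 80% with every replicate also reaching 80%; inconclusive = mean reaches 80% but some replicate falls short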
PfHsp90 yeast 2: growth inhibition of PfHsp90-expressing yeast, primary screen, antimalarial PfHsp90 inhibitor project, S. cerevisiae, BacTiter-Glo luminescence, single point, set 2; BacTiter-Glo ATP, 48 h; yeast lacking PDR1 and PDR3 efflux regulators; inhibition, % at 9.4 µM; hit rate 0.32% among 310,000; AID 504621, 2011;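 active = every replicate shows inhibition above about 80%, whatever the replicate mean, limit read from the data; inconclusive = mean inhibition reaches the set limit but some replicate falls short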
Hits are given with their value; – = inactive; ? = inconclusive; · = no result shown.

SMILES	Wnt bcat act	Vif imaging	esBAF inh	Glyco luc inh	MITF act	PfHsp90 yeast 2
COc1ccc(CNC(=S)Nc2cccc(Cl)c2)cc1	–	53	–	–	·	·
CCOc1ccc(NC(=S)N2CCc3cc(OC)c(OC)cc3C2COc2ccc3c(C)cc(=O)oc3c2)cc1 (stereo unspecified)	·	–	·	–	–	–
CN(CCC1CCCCO1)C(=O)c1cc(COc2ccc(F)cc2F)on1 (stereo unspecified)	–	–	–	–	–	–
COCc1cc(C)nc(OCC(=O)N/N=C/c2ccc(-c3cc([N+](=O)[O-])ccc3C)o2)c1C#N	–	–	·	–	–	–
c1ccc(CSc2nnc(NC3CCCCC3)s2)cc1	42	–	·	–	·	·
O=C(Nc1ccc(Br)cc1)c1ccccc1Br	–	–	78	–	101	–
N#C/C(C(=O)N1CCOCC1)=C1/SC(Cc2ccccc2Cl)C(=O)N1c1ccccc1 (stereo unspecified)	34.7	–	·	–	–	–
CCC(C(=O)NC1CCCC1)n1nc(C)n2c(cc3occc32)c1=O (stereo unspecified)	–	–	–	–	–	–
O=C(/C=C/c1cccc([N+](=O)[O-])c1)c1ccco1	–	–	–	–	–	85
O=C(NCCCCc1ccccc1)c1cccc(NC(=O)c2ccccc2)c1	–	·	–	–	–	–
CCc1ccc(NC(=S)N2CCN(C)CC2)cc1	–	–	·	–	–	–
Cc1ccc(N2CC(C(=O)Nc3ccc4c(c3)OCCO4)CC2=O)cc1C (stereo unspecified)	–	–	–	–	–	–
O=C1CC(NNc2ccccc2)C(=O)N1c1ccc(N2CCCCC2)cc1 (stereo unspecified)	–	–	·	–	–	–
O=C1CC(=O)N(c2ccccc2)N1c1ccccc1	–	–	·	–	–	–
Cc1cc(C)cc(NC(=O)c2ccc(NC3=NC4CS(=O)(=O)CC4S3)cc2)c1 (stereo unspecified)	–	–	–	–	·	–
Cc1nnc(NC(=O)c2ccc(N3CCCC3=O)cc2)s1	–	·	?	–	85.3	–
COC(=O)C1(C)CCc2c(ccc3ccccc23)C1=O (stereo unspecified)	–	–	·	–	·	·
Clc1ccc(-n2nnc(-c3cccnc3)n2)cc1Cl	32	–	83	–	–	–
Cn1cccc1C(=O)OCC(=O)c1c[nH]c2ccccc12	–	–	·	–	112	–
Cc1cc(OCc2nc3ccccc3s2)ccc1N	41.4	–	–	–	·	–
Cc1ccc2nc(SCC(=O)NCc3ccco3)c(C#N)cc2c1	59	–	–	–	·	–
N#C/C(=N/Nc1ccc([N+](=O)[O-])cc1)C(=N)N1CCCCC1	·	–	·	–	101	–
N#Cc1cc(C#N)c(N2CCN(c3ccccn3)CC2)nc1N	–	–	·	–	98	–
C/C=C/c1ccc2c(c1)O[C@@H](CN(C)S(=O)(=O)c1ccccc1)[C@@H](C)CN([C@@H](C)CO)S2(=O)=O	·	·	–	·	·	·
Cc1nc2c3ccccc3nc(NNC(=O)CCC(=O)NCCN3CCN(c4ccccc4F)CC3)n2n1	·	–	–	–	–	–
SMILES	Wnt bcat act	Vif imaging	esBAF inh	Glyco luc inh	MITF act	PfHsp90 yeast 2
COC(=O)C1CCN(C(=O)Cn2nnc(-c3ccccc3)n2)CC1	–	–	–	–	–	–
C=CCn1c(SCC(=O)Nc2ccc3c(c2)OCO3)nnc1-c1ccccc1	–	–	–	–	–	–
Oc1ccc(/C=N/Nc2ccccc2)cc1	–	–	–	–	–	–
O=C(NC(=S)Nc1ncc(Br)cc1Br)c1ccccc1	–	–	53	–	–	–
COc1cccc(-c2csc(NC(C)=O)n2)c1	·	–	78	–	83	–
Cc1nnc(NC(=O)CSc2nnc(NC(=O)C(C)(C)C)s2)s1	–	75	–	–	–	–
CC(=O)c1sc(NC(=O)c2ccc(F)cc2)nc1-c1ccccc1	–	–	·	–	–	–
COc1ccc(-c2cc(C(=O)Nc3ccccc3SC)no2)cc1OC	·	–	–	–	–	–
COc1ccccc1N1CCN(/N=C/c2cccc(OC)c2O)CC1	43.9	–	·	–	–	–
Cc1cc(C(=O)N/N=C/c2c(C)nn(-c3ccccc3)c2Cl)n[nH]1	–	71.0	51.7	–	·	·
Cn1c(O)c(/C=N/NC(=O)c2cc3ccccc3cc2O)c2ccccc21	–	–	46.9	–	·	–
COCCCn1c(=O)/c(=C\c2ccc(OC(F)F)c(OC)c2)s/c1=C(/C#N)C(N)=O	–	–	·	–	–	–
O=[N+]([O-])c1ccccc1COc1ccc(Cl)c2cccnc12	40.7	–	–	–	–	–
CN(C)C(=O)c1cccc(-c2cnc3c(NC=O)cc(-c4ccccc4Cl)cn23)c1	–	–	–	35.5	·	·
O=C(Nc1cnn(C23CC4CC(CC(C4)C2)C3)c1)c1cc(-c2ccccc2)on1	–	–	–	–	–	–
Cc1cccc(C(=O)Oc2ccc(/C=N/O)cc2)c1	–	–	76	–	127	–
C/C(Cc1ccccc1)=N\NC(=O)CNC(=O)c1ccc(Br)cc1	–	–	·	–	–	–
COc1ccc(C/C(C)=N/NC(=S)Nc2ccccc2)cc1	–	–	60	–	–	–
CN1C(=O)NC(c2ccc(C(F)(F)F)cc2)C2=C1CC(C)(C)CC2=O (stereo unspecified)	–	–	–	–	–	–
COc1ccc(NC(=S)NC(=O)c2ccccc2)cn1	–	–	·	–	–	–
Cc1ccc2oc(-c3cccc(NC(=S)NC(=O)c4cccs4)c3)nc2c1	–	–	·	–	–	–
O=C(Nc1ccc2c(c1)OCCO2)c1ccccc1F	–	–	–	–	·	–
C=CCN=C1NN=C(c2cc(C)n(CC=C)c2C)CS1	–	–	·	–	–	–
Cc1cc(OCC(=O)NCc2ccccn2)cc(C)c1Br	·	–	–	–	–	–
N#Cc1cc2[nH]c3ccccc3c2[n+](-c2ccc([N+](=O)[O-])cc2)c1N	–	–	–	28.3	–	–
SMILES	Wnt bcat act	Vif imaging	esBAF inh	Glyco luc inh	MITF act	PfHsp90 yeast 2
c1ccc(Nc2ccccn2)cc1	–	–	–	–	·	·
O=C(Nc1ccc(F)cc1)c1ccc2nc[nH]c2c1	–	–	·	–	–	–
CCCNC(=O)C[C@H]1CC[C@@H]2[C@H](COC[C@H](O)CN2C(=O)Nc2ccc3c(c2)OCO3)O1	·	·	–	·	·	·
FC(F)(F)c1ccc(C2[C@H]3CN(Cc4cccnc4)[C@H](c4ccccc4)C34CC2(c2ccccc2)C4)cc1 (stereo partly specified)	–	–	–	–	–	–
CC(=O)c1ccc(NC(=O)CSc2nc(C3CC3)nc3ccccc23)cc1	–	51.0	–	–	–	–
Cc1ccccc1OCC(=O)O/N=C(\N)Cc1cccs1	·	–	–	–	–	·
